Inconclusive results are not listed. Calls of active or inactive are those of the source. Rule for the calls, unless noted: active = hit-call score of the fitted dose curve at least 0.9, where 1 is the maximum; inactive = score below 0.9.
Assays:
[1] = CCTE_Harrill_HTTr_Viability_MCF7: CCTE's 6-hour Cell Viability Assessment for the High-Throughput Transcriptomics (HTTr) Platform, in MCF-7 cells cultured in DMEM + 10% fetal bovine serum, Harrill Lab (AID 2284010)
Method in brief: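 Read-out is propidium iodide gain of signal by high-content imaging, reflecting membrane integrity loss. Measurements are taken 6 h after dosing, eight concentrations per chemical, with DMSO serving as baseline for bidirectional curve fitting.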

[2] = CCTE_Shafer_MEA_dev_firing_rate_mean: CCTE's Neural Network Formation Assay for Mean Firing Rate, Shafer Lab (AID 2284031);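 note: curve fitted for loss of firing so AC50 reflects decreased mean firing rate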
Method in brief: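 Steps: seed rat cortical cells (1.5 x 10^5/well) with laminin on PEI-coated MEA; dose day 0; record DIV 5/7/9/12, full media and compound exchange after DIV 5 and 9 recordings; compute well-mean firing rate AUC.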

[3] = CCTE_Shafer_MEA_dev_per_burst_spike_percent: CCTE's Neural Network Formation Assay for Percent of Spikes in a Burst, Shafer Lab (AID 2284032);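 note: fitted as a decrease in burst spike percentage below DMSO baseline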
Method in brief: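 Value is trapezoidal AUC over recordings on days 5, 7, 9 and 12 of the well-mean fraction of spikes falling in single-electrode bursts; rat cortical cultures exposed continuously from plating, treatment renewed DIV 5 and 9, fitted downward against DMSO.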

[4] = CCTE_Shafer_MEA_dev_active_electrodes_number: CCTE's Neural Network Formation Assay for Number of Active Electrodes, Shafer Lab (AID 2284040; active = hit-call score of the fitted dose curve at least 0.9, where 1 is the maximum;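 note: potency for loss of active electrodes versus DMSO so lower counts are hits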)
Method in brief: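 Counts electrodes per well firing at least 5 spikes/min, recorded on days 5, 7, 9 and 12 in rat cortical cultures dosed continuously from plating (treatment refreshed DIV 5, 9). Value is the area under the curve over recordings, fitted downward relative to DMSO.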

[5] = CCTE_Shafer_MEA_dev_burst_rate: CCTE's Neural Network Formation Assay for Burst Rate, Shafer Lab (AID 2284042);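 note: potency for loss of burst rate below DMSO control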
Method in brief: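 Developmental network assay measuring how 12-day exposure of rat cortical neuron cultures alters bursting on extracellular MEA recordings. Values are AUC of well-mean burst rate across four recording days, relative to DMSO vehicle.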

[6] = CCTE_Shafer_MEA_dev_bursting_electrodes_number: CCTE's Neural Network Formation Assay for Number of Bursting Electrodes, Shafer Lab (AID 2284043; active = hit-call score of the fitted dose curve at least 0.9, where 1 is the maximum;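 note: potency is for loss of bursting electrodes relative to DMSO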)
Method in brief: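 Counted: electrodes with burst rate ≥1 per 2 min in each well. Cells: primary rat cortex, 1.5 x 10^5/well, on 16-electrode MEA wells. Exposure: DIV 0–12, compound renewed DIV 5 and 9. Recording days 5, 7, 9, 12; AUC vs DMSO baseline.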

[7] = CCTE_Shafer_MEA_dev_per_burst_interspike_interval: CCTE's Neural Network Formation Assay for Burst Interspike Interval, Shafer Lab (AID 2284044);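 note: potency for a decrease of within-burst interspike interval below DMSO level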
Method in brief: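 Primary rat cortical neurons on 48-well MEA plates, exposed from day 0 through day 12, treatment renewed at DIV 5 and 9. Within-burst interspike interval recorded days 5, 7, 9, 12, well-averaged, summarised as AUC; negative fit versus DMSO.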

[8] = CCTE_Shafer_MEA_dev_burst_duration_mean: CCTE's Neural Network Formation Assay for Mean Burst Duration, Shafer Lab (AID 2284045);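 note: curve fitted for loss meaning shorter burst duration than DMSO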
Method in brief: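 Network-formation assay in primary rat cortical neurons; treatment spans twelve days of development. Mean burst duration per well is integrated by trapezoidal AUC and fitted in the loss-of-signal direction against DMSO baseline.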

[9] = CCTE_Shafer_MEA_dev_interburst_interval_mean: CCTE's Neural Network Formation Assay for Mean Interburst Interval, Shafer Lab (AID 2284046);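 note: well-mean interburst interval of bursting electrodes as AUC over four recording days; curve fitted for decrease in interburst interval relative to DMSO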
Method in brief: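 Network formation assay in primary rat cortical cultures, exposed from DIV 0 to 12. Mean interburst interval per well, integrated as AUC over four recordings.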

[10] = CCTE_Shafer_MEA_dev_inter_network_spike_interval_mean: CCTE's Neural Network Formation Assay for Mean Inter-network Spike Interval, Shafer Lab (AID 2284047)
Method in brief: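 Compound was given at plating to primary rat cortical neurons and renewed with full medium changes on DIV 5 and 9. Extracellular activity was recorded on days 5, 7, 9, 12; AUC values were fitted for loss relative to DMSO control.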

[11] = CCTE_Shafer_MEA_dev_network_spike_number: CCTE's Neural Network Formation Assay for Number of Network Spikes, Shafer Lab (AID 2284048);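 note: synchronized bursts across electrodes counted on days 5 7 9 12 and integrated as AUC; fit as a loss of signal meaning fewer network spikes than DMSO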
Method in brief: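 Extracellular recordings from 16-electrode wells track network formation in rat cortical cultures under continuous treatment from plating. The endpoint is network spike number, expressed as AUC across DIV 5–12 relative to DMSO vehicle.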

[12] = CCTE_Shafer_MEA_dev_network_spike_peak: CCTE's Neural Network Formation Assay for Mean Number of Electrodes in Network Spike, Shafer Lab (AID 2284049);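 note: fitted for loss of signal meaning fewer electrodes in network spikes than DMSO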
Method in brief: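 Continuous 12-day exposure of rat cortical cultures, starting at plating, on MEA plates. Endpoint: electrodes participating in network-spike peaks, AUC across DIV 5–12, DMSO as negative control.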

[13] = CCTE_Shafer_MEA_dev_spike_duration_mean: CCTE's Neural Network Formation Assay for Mean Spike Duration, Shafer Lab (AID 2284051);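 note: mean network spike duration pooled as area under curve over DIV 5 to 12 recordings; potency for a decrease in mean network spike duration versus DMSO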
Method in brief: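 With DMSO as baseline, loss of mean network spike duration was scored from extracellular recordings of rat cortical neurons on MEA plates. Exposure spanned plating to DIV 12; the four recording days were collapsed into one AUC value.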

[14] = CCTE_Shafer_MEA_dev_network_spike_duration_std: CCTE's Neural Network Formation Assay for Standard Deviation of Network Spike Duration, Shafer Lab (AID 2284052);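 note: area under curve of spike duration SD across recording days 5 to 12; hits are decreases in network spike duration SD versus DMSO vehicle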
Method in brief: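 Developing networks of rat cortical neurons were exposed over twelve days in vitro on 48-well MEA plates. Trapezoidal AUC of recordings (DIV 5–12) was analysed for signal loss relative to DMSO vehicle.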

[15] = CCTE_Shafer_MEA_dev_per_network_spike_spike_number_mean: CCTE's Neural Network Formation Assay for Mean Number of Spikes in a Network Spike, Shafer Lab (AID 2284053)
Method in brief: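 First, rat cortical cells (1.5 x 10^5/well) were seeded onto MEA wells; second, dosing began at plating and was refreshed on DIV 5 and 9; finally, network-spike spike counts across DIV 5–12 were summarized as AUC.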

[16] = CCTE_Shafer_MEA_dev_per_network_spike_spike_percent: CCTE's Neural Network Formation Assay for Percent of Spikes in a Network Spike, Shafer Lab (AID 2284054)
Method in brief: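 Developing networks of rat cortical neurons are dosed at day 0 and recorded extracellularly four times up to day 12. The endpoint is the area under the curve of percent spikes in network spikes, fitted in the negative direction relative to DMSO.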

[17] = CCTE_Shafer_MEA_dev_LDH: CCTE's Lactate Dehydrogenase Assay for Cytotoxicity in the Neural Network Formation Assay, Shafer Lab (AID 2284068; active = hit-call score of the fitted dose curve at least 0.9, where 1 is the maximum;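 note: exposure for twelve days from plating with re-dosing on DIV 5 and 9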)
Method in brief: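 Developing rat cortical networks on MEA plates are exposed to compound for 12 days from plating. LDH activity is measured spectrophotometrically, with DMSO as baseline.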

[18] = CCTE_Shafer_MEA_dev_AB: CCTE's Alamar Blue Assay for Cytotoxicity in the Neural Network Formation Assay, Shafer Lab (AID 2284083; active = hit-call score of the fitted dose curve at least 0.9, where 1 is the maximum;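 note: resazurin reduction fluorescence as viability of cultured neurons; twelve days of exposure from plating with re-dosing on DIV 5 and 9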)
Method in brief: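 Cytotoxicity companion to the developmental MEA: primary rat cortical neurons, 12-day exposure starting day 0, compound refreshed DIV 5 and 9; resazurin fluorescence, fitted against DMSO vehicle.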

[19] = CCTE_Shafer_MEA_dev_correlation_coefficient_mean: CCTE's Neural Network Formation Assay for Mean Correlation Coefficient, Shafer Lab (AID 2284093);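 note: well mean pairwise spike train correlation integrated as AUC over recording days 5 to 12; potency fitted for loss of correlation relative to DMSO vehicle wells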
Method in brief: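 Extracellular firing from rat cortical networks on 48-well MEAs, DMSO-referenced, negative fitting direction. Compound present from plating to DIV12; mean pairwise correlation per well integrated over DIV5–12 recordings by trapezoidal AUC.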

[20] = UKN2_HCS_IMR90_neural_migration: University of Konstanz (UKN) Leist Lab Neural Crest Cell Migration Assay in human induced IMR90 Pluripotent Stem Cells (UKN2) (AID 2284204); conditions: actives raise or lower the signal
Method in brief: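 Using a 96-well stopper format with PLO/laminin/fibronectin coating, neural crest cells from iPSC migrate in cytokine-supplemented N2-S medium; after 24 h, chemicals are applied for a further 24 h, then cells are imaged after dye staining.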

[21] = IUF_NPC1b_proliferation_BrdU_72hr: Leibniz Research Institute for Environmental Medicine (IUF) 72-hour Neural Progenitor Cell Bromodeoxyuridine (BrdU) Proliferation Assay (NPC1b) (AID 2284207)
Method in brief: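 Neural progenitor spheres of human fetal origin are treated for three days; BrdU added for the last 16 h is quantified by luminescence ELISA, with DMSO as baseline and EGF/FGF omission as positive control.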

[22] = IUF_NPC1a_proliferation_area_72hr: Leibniz Research Institute for Environmental Medicine (IUF) 72-hour Neural Progenitor Cell Proliferation Area Assay (NPC1a) (AID 2284208)
Method in brief: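 Single 0.25–0.35 mm human fetal neural progenitor spheres in proliferation medium with EGF and FGF, exposed 72 h from plating without renewal at 37C, pH 7.2-7.6. Sphere area growth measured by automated phase-contrast imaging, relative to DMSO.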

[23] = IUF_NPC1_viability_72hr: Viability Assessment at 72 hours in the Leibniz Research Institute for Environmental Medicine (IUF) Neural Progenitor Cell Proliferation Assay (NPC1) (AID 2284209)
Method in brief: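 Spheres of primary human neural progenitors were plated singly in proliferation medium and treated for 72 h. Mitochondrial reduction of resazurin was then measured by fluorescence and analysed against DMSO controls.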

[24] = CCTE_Mundy_HCI_Cortical_Synap_Neur_Matur_NeuriteSpotCountPerNeuriteLength: CCTE's Synaptogenesis and Neurite Maturation Assay in rat cortical cells for Neurite Spot Count per Neurite Length, Mundy Lab (AID 2284210)
Method in brief: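 Neurite-associated synapse density (synaptophysin puncta per unit neurite length) is measured by fluorescence high-content imaging in rat cortical cultures treated from DIV 7 and fixed at DIV 12, with DMSO as negative control.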

[25] = CCTE_Mundy_HCI_Cortical_Synap_Neur_Matur_BPCount: CCTE's Synaptogenesis and Neurite Maturation Assay in rat cortical cells for Branch Point Count, Mundy Lab (AID 2284211)
Method in brief: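 HCI read-out of branch points from MAP2/synaptophysin/Hoechst immunofluorescence; rat cortical cultures, AraC DIV 5, dosing DIV 7, fixed DIV 12; fit in positive direction vs DMSO baseline.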

[26] = CCTE_Mundy_HCI_Cortical_NOG_NeuriteCount: CCTE's Neurite Outgrowth Assay in rat cortical cells for Neurite Count, Mundy Lab (AID 2284212);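 note: cells fixed about two days after chemical exposure began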
Method in brief: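 Rat cortical primary cells; compound added 2 h post-plating, 1/10 dilution of working solution. Anti-betaIII-tubulin/AF488 ICC; ArrayScan neurite count vs DMSO.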

Measured: AC50

CC(CNC(=S)[S-])NC(=S)[S-].[Zn+2] (stereo unspecified)
inactive: [1] | [10] | [20] | [22] | [23] | [24]
active: [2] 6.97 µM | [3] 17.4 µM | [4] 16.8 µM | [5] 9.92 µM | [6] 15 µM | [7] 26.2 µM | [8] 9.67 µM | [9] 50 µM | [11] 8.44 µM | [12] 20.9 µM | [13] 8.64 µM | [14] 3.38 µM | [15] 24.7 µM | [16] 91.5 µM | [17] 39.4 µM | [18] 32.2 µM | [19] 19.7 µM | [21] 50 µM | [25] 50 µM | [26] 31.5 µM

— PubChem BioAssay (EPA / NIEHS)
